Screens as filed in PubChem BioAssay.
Tb PYK inh – qHTS of Trypanosoma Brucei Inhibitors | pyruvate kinase (Trypanosoma brucei), Q57TT1 | AID 624173, 2012 | TbPYK enzyme, Kinase-Glo Plus ATP luminescence, 45 min | Potency, µM (top dose mostly 76.8 µM), without a hit: at the highest dose activity, negative = inhibition, actives largely listed as inhibitors | hit rate 0.12% among 410,000; further: potency means the concentration at half of the fitted maximal effect; on the % scale 0 is the no-effect control and ±100 the full control effect; nearly all actives have a fitted effect of over 50% in size
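Quantitative HTS: titrated library compounds versus trypanosomal pyruvate kinase in TEA buffer (pH 7.2) containing KCl, MgCl2, BSA and Tween-20. Reactions were initiated with ADP, 130 uM final. Kinase-Glo Plus luminescence was read after 45 min at RT.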
Shiga toxin inh – A qHTS for Small Molecule Inhibitors of Shiga Toxin | Vero cells, Shiga toxin protein synthesis inhibition reporter | inhibition, % at 38.7 µM | hit rate 9.2% among 290,000 | AID 2315, 2010; in the data active means inhibition mostly above about 28%, no sharp cut-off; inactive means mostly below about 43%; further: 0% is about no effect
LmPK inh – qHTS Assay for Inhibitors of Leishmania Mexicana Pyruvate Kinase (LmPK). purified LmPK, Kinase-Glo ATP luminescence, 1 h. Q27686. hit rate 0.37% among 290,000. Potency, µM (top dose mostly 57.5 µM), without a hit: at the highest dose activity change, negative = inhibition, hits mostly inhibitors; further: potency means the concentration at half of the fitted maximal effect; on the % scale 0 is the no-effect control and ±100 the full control effect
Target sequence (Q27686 whole entry, looked up): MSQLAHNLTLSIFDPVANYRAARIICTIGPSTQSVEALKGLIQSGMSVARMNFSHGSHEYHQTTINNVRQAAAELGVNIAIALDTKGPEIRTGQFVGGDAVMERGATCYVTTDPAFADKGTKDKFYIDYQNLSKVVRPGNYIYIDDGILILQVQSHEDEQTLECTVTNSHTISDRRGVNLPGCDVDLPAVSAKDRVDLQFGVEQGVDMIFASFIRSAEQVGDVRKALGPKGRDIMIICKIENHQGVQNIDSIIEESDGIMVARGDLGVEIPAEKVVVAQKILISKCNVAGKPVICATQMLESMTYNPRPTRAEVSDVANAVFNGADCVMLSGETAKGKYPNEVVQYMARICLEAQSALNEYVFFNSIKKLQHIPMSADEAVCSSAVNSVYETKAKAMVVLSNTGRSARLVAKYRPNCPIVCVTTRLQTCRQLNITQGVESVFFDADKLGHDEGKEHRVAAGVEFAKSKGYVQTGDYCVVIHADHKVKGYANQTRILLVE
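qHTS format; LmPK 0.1 nM; substrates PEP 0.5 mM and ADP 0.1 mM. One-hour room-temperature incubation, then coupled luciferase luminescence; 0.5 nM enzyme wells mark activation.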
RE007 growth inh – qHTS Assay for Inhibitors of the HIV-1 protein Vpr | Potency, µM (highest dose often 92.2 µM), for inactives: top-dose activity change, negative = less growth, actives largely listed as inhibitors | S. pombe RE007 Vpr strain, BacTiter-Glo ATP luminescence, 24 h | hit rate 0.21% among 360,000; active means well fitted falling curve with a large enough effect; inconclusive means small, poorly fitted or top-dose-only effect; inactive means no such curve, though single readings can be large or run the other way; further: potency means the concentration at half of the fitted maximal effect; on the % scale 0 is the no-effect control and ±100 the full control effect; nearly all actives have a fitted effect of over 50% in size
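Fission yeast RE007 carrying one integrated HIV-1 vpr copy, seeded at OD 0.01 in PMG+AL medium with 23 nL pinned compound. Grown 24 h at 30 degrees; viability read by BacTiter-Glo luminescence after 5 min.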
Cycloheximide cs – Cycloheximide Counterscreen for Small Molecule Inhibitors of Shiga Toxin. cell reporter, cycloheximide protein synthesis inhibition counterscreen. max response, %. hit rate 12% among 300,000. AID 2314, 2010; in the data active means max response mostly above about 13%, no sharp cut-off; inactive means mostly below about 14%; further: read at 38.3 µM for the half of the compounds with a filed dose; 0% is about no effect
FBPA Giardia inh – qHTS Assay for Inhibitors of Fructose-1,6-bisphosphate Aldolase from Giardia Lamblia. A8B2U2. purified Giardia FBPA. Potency, µM (series often up to 59.6 µM), for the others: at the highest dose activity, negative = inhibition, usual class: inhibitors. hit rate 0.71% among 290,000. AID 2451, 2010; further: potency means the concentration at half of the fitted maximal effect; on the % scale 0 is the no-effect control and ±100 the full control effect; nearly all actives have a fitted effect of over 55% in size
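40 nM FBPA preincubated 10 min at RT with compound (up to 57.5 uM final), then substrate plus GAPDH/TPI/NAD/arsenate coupling and diaphorase/resazurin added. Fluorescence read after 20 min at RT, 525/598 nm.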
* = called active by the depositor; [ ] = dose if it differs, or a comment. Only a selection was taken, and hits are over-represented in it overall. Unless noted, the call rests on the fitted dose curve; in most records, active means well fitted curve in the direction sought with a large enough effect; inconclusive means small, poorly fitted or top-dose-only effect, or another doubt; inactive means no such curve, though single readings can be large; an effect the other way counts as inactive or inconclusive.

For O=C1N=C(N2CCCCC2)S/C1=C\c1ccncc1 the results were Tb PYK inh -1%, Shiga toxin inh -11, LmPK inh -6%, RE007 growth inh 2%, Cycloheximide cs -2 and FBPA Giardia inh -3%.
`O=C(/C=C/c1ccc2c(c1)OCO2)c1ccc[nH]1` gave Tb PYK inh 7%, Shiga toxin inh active, LmPK inh inconclusive, RE007 growth inh -6%, Cycloheximide cs 79* and FBPA Giardia inh 0%.
`CC(=O)c1ccc(OCc2cc(C(=O)N(C)C(C)c3nccs3)no2)cc1` (configuration not stated) gave Tb PYK inh 5%, Shiga toxin inh 35*, LmPK inh -5%, RE007 growth inh 2%, Cycloheximide cs 30* and FBPA Giardia inh -6%.
Screening CN(C)c1ccc(C(=O)n2nnc3ccccc32)cc1 returned Tb PYK inh -6%, Shiga toxin inh 116*, LmPK inh -19%, RE007 growth inh -12%, Cycloheximide cs 57* and FBPA Giardia inh 0%.
Screening O=C(NN=C1CCCCCCC1)c1ccc(F)cc1 returned Tb PYK inh -11%, Shiga toxin inh 76*, LmPK inh -3%, RE007 growth inh 9%, Cycloheximide cs 24* and FBPA Giardia inh -5%.
For CN(C)CCN(C(=O)c1ccco1)c1nc2cc3c(cc2s1)OCCO3 the results were Tb PYK inh -6%, Shiga toxin inh 41, LmPK inh 8%, RE007 growth inh -8%, Cycloheximide cs 38* and FBPA Giardia inh inconclusive.
`C=CCn1c(-c2ccc(F)cc2)n[nH]c1=S` gave Tb PYK inh -30%, Shiga toxin inh 26, LmPK inh 5%, RE007 growth inh 8%, Cycloheximide cs -2 and FBPA Giardia inh inconclusive.
`COc1ccc(C2=CSC3=NNC4(CCCCC4)NN23)cc1` gave Tb PYK inh 2%, Shiga toxin inh 102*, LmPK inh -3%, RE007 growth inh 10%, Cycloheximide cs 35* and FBPA Giardia inh -3%.
Screening COc1cccc(C(=O)/C=C/c2ccc(SC)cc2)c1 returned Tb PYK inh -14%, Shiga toxin inh 80*, LmPK inh inconclusive, RE007 growth inh -17%, Cycloheximide cs 49* and FBPA Giardia inh 1%.
`CCN(CC)S(=O)(=O)c1ccc(OC)c(NC(=O)Cc2cccs2)c1` gave Tb PYK inh -8%, Shiga toxin inh -11, LmPK inh -4%, RE007 growth inh -4%, Cycloheximide cs 32* and FBPA Giardia inh -7%.
For COc1ccc(C(=O)c2c(C)oc3ccc(O)c(CN4CCOCC4)c23)cc1 the results were Tb PYK inh 0%, Shiga toxin inh 5, LmPK inh 5%, RE007 growth inh -18%, Cycloheximide cs 6 and FBPA Giardia inh -20%.
Screening COc1cccc(Oc2ccc(C(F)(F)F)cc2N)c1 returned Tb PYK inh -5%, Shiga toxin inh 87*, LmPK inh 7%, RE007 growth inh 1%, Cycloheximide cs 29* and FBPA Giardia inh -7%.
`CSc1cccc(NC(=O)/C=C/c2ccc(Cl)cc2)c1` gave Tb PYK inh 2%, Shiga toxin inh 51*, LmPK inh -8%, RE007 growth inh -12%, Cycloheximide cs 40* and FBPA Giardia inh -14%.
O=C1NCCc2c1[nH]c1ccccc21 was read as Tb PYK inh 0%, Shiga toxin inh 1, LmPK inh 5%, RE007 growth inh 10%, Cycloheximide cs 10 and FBPA Giardia inh -4%.
`COc1cc(OC)cc(C(=O)OCC(=O)c2cc(C)n(CC3CCCO3)c2C)c1` (configuration not stated) gave Tb PYK inh 4% and RE007 growth inh 6%.
